A word on the inhibition: it is the change of the read-out against control, counted positive when it falls.

Among the data in PubChem BioAssay AID1063 (University of Pittsburgh Molecular Library Screening Center, 2008) are inhibition values, retold here.

Out of some 200,000 compounds screened, about 18,000 (9%) were called active. The sample as a whole holds a higher share of actives than the screen did. Unmarked numbers belong to inactive results. No stated cut-off is given here; in the data, active means inhibition above about 50%; inactive means the rest.

This assay can be described thus: antileishmanial activity against promastigotes – primary screen (AID 1063).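 Further: promastigotes grown with compound for 44 hours at 28 °C.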 The note with it: Leishmania major promastigotes, resazurin fluorescence viability; at 10 µM; stronger effect = higher value. (In general: The colour change of resazurin is a common sign of viable cells or microbes.)
Regarding `CCOc1ccccc1C1CC(c2cccc(NS(C)(=O)=O)c2)=NN1C(=O)c1ccccc1` (stereo unspecified), the inhibition was 2.04%.
Next, `O=C1OC(/C=C/c2ccccc2)=NC/1=C/c1ccco1`: -4.68%; `CC(C)(O)C#Cc1ncc(C(F)(F)F)cc1Cl`: -3.82%; `CCOC(=O)Nc1ccc(NC(=O)OCC)cc1`: -2.26%.
Take `Cc1ccc(-c2cn3cc(C)ccc3n2)cc1`: the inhibition is 87.7% (active).
Take `Cc1nn(CC2CC2)c(=O)n1N(C)c1ncc(C(F)(F)F)cc1Cl`: the inhibition was 74.1% (active).
For the compound `CCOC(=O)Cc1ncccc1C(=O)Nc1ccc(OC(F)(F)F)cc1`, the inhibition was -5.35%.
Regarding `CCCC(=O)NC(C)C(c1cccs1)N1CCN(c2ccccc2)CC1` (stereo unspecified), the inhibition was 21.8%.
Next, `CCCCCOC(=O)NCCOC(=O)Nc1ccc(C(=O)OCC)cc1`: 59.2% (active); `N#C/C=C(/c1ccc(F)cc1)N1CCOCC1`: 1.16%; `O=[N+]([O-])c1ccc(N2CCN(S(=O)(=O)c3ccc4ccccc4c3)CC2)cc1NCc1ccco1`: -0.79%.
With `CN1C(=O)/C(=C/c2ccc(C(=O)NC3CCCC3)cc2)Oc2ccccc21`, the inhibition is -4.09%.
The result for `Cc1cc(/C=C2/C(=N)N3C(=NC2=O)SN=C3S(C)(=O)=O)c(C)n1-c1ccccc1` reads 3.11%; that for `CCOC(=O)N1CCN(C(=O)C2CCN(Cc3ccc(OC)cc3OC)CC2)CC1`, 53.4% (active); that for `N/C(=N\OC(=O)N1c2ccccc2Sc2ccccc21)c1ccc(Br)cc1`, 26%.
With `CCOC(=O)c1cc2c(=O)[nH]c(C(Cl)(Cl)Cl)nc2o1`, the inhibition is -8.22%.
Next, `CC(=O)Nc1ccc(NC(=O)CSc2nnc(COc3ccccc3C)n2CC2CCCO2)cc1` (stereo unspecified): -3.47%.
`CN(CCc1cnn(C)c1)Cc1cn(C)nc1-c1ccccc1F`: the inhibition is -3.32%.
`COCCn1c(N)c(N(Cc2ccccc2)C(=O)C2CCCCC2)c(=O)[nH]c1=O`: the inhibition was -6%.
As to `CCOC(=O)C1=C(C)Nc2sc(C(=O)c3ccc(Br)cc3)c(N)c2C1c1ccc(C(=O)OC)cc1` (stereo unspecified), the inhibition is 94.8% (active).
Regarding `COc1ccc(NC(C(=O)Nc2cccc(C(C)=O)c2)c2ccccc2)cc1` (stereo unspecified), the inhibition was 94.4% (active).
Take `CS(=O)(=O)N(CC(=O)Nc1ccc(Cl)c(Cl)c1)C1CCCCC1`: the inhibition was 15.8%.
Turning to `O=C(Nc1nnc(Cc2ccc(Cl)cc2)s1)c1cccnc1`, the inhibition was -10.8%.
With `Cc1cccc(NC(=S)NC(=O)c2ccc(Br)o2)c1`, the inhibition is -3.34%.
Consider `CCOC(=O)CSc1nc2c(c(=O)n(C)c(=O)n2C)n1Cc1ccccc1F`, for which the inhibition was -9.26%.
The result for `Cc1nc(-c2ccccc2)sc1C(=O)/C=C/c1ccccc1` reads 48.9%.
For `COc1ccc(C(=O)NCC(=O)N/N=C/c2ccc([N+](=O)[O-])s2)cc1OC`, the inhibition is 97% (active).
Take `CC(=O)NC(Cc1ccc(F)c(F)c1)C(=O)NC1CCN(C(=O)c2ccc(C)cc2)CC1` (stereo unspecified): the inhibition is -6.89%.
As to `O=[N+]([O-])c1cc(C(F)(F)F)ccc1NN=C1CCCC1`, the inhibition is -5.08%.
Regarding `Cc1cccc(NC(=S)N2CCC(c3nc4ccccc4s3)CC2)c1`, the inhibition was -0.22%.
Next, `O=C(/C=C/c1ccccc1)Oc1coc(CSc2ncccn2)cc1=O`: -7.34%; `CCCC(=O)C1CCN(Cc2ccccc2)CC1`: 82.8% (active).
Turning to `C=CCNC(=S)N1CCN(CCN=Cc2c(C)[nH]n(-c3ccc([N+](=O)[O-])cc3)c2=O)CC1`, the inhibition is -7.1%.
`O=C(NCCCN1CCCCCC1)c1ccc(N2CCCC2=O)cc1`: the inhibition is 0.31%.
In the case of `CSc1ccc(/C=N\NC(=O)COc2ccc(Cl)cc2Br)cc1`, the inhibition is -9.17%.
Take `CC1(C)CC(=O)C(C2c3ccccc3S(=O)(=O)c3ccccc32)C(=O)C1`: the inhibition was -3.12%.
On to `COc1ccc(C2=NO[C@@H]3C(=O)N(Cc4ccccc4)C(=O)[C@H]23)cc1OC`, for which the inhibition was -2.75%.
For `Cn1c(=N)n(CC(O)c2cccs2)c2ccccc21` (stereo unspecified), the inhibition is 1.42%.
For the compound `CCc1nnc(NC(=O)c2cccc(S(=O)(=O)N(C)c3ccc(OC)cc3)c2)s1`, the inhibition was -0.19%.
Regarding `O=C(c1cccc(S(=O)(=O)Nc2ccccc2Cl)c1)N1CCN(C(=O)c2ccco2)CC1`, the inhibition is -0.85%.
Regarding `NC(=O)Cc1nc2scc(-c3ccc(Cl)cc3)c2c(=O)[nH]1`, the inhibition is 5.26%.
The result for `NC(=O)c1ccccc1N(Cc1ccccc1)S(=O)(=O)c1ccccc1` reads 2.81%; that for `COc1ccc(CCNC(=O)c2cc3sccc3n2C)cc1OC`, 7.15%.
Consider `C=CCN1C2CCCC1CC(NC(=S)Nc1cccc(OC)c1)C2` (stereo unspecified), for which the inhibition was 54.3% (active).
As to `O=C(Oc1ccc([N+](=O)[O-])cc1)c1ccc(Cl)c(S(=O)(=O)N2CCCCC2)c1`, the inhibition is 56.8% (active).
Consider `Cc1nc(NCCN)c(C#N)c2c1COC(C)(C)C2`, for which the inhibition was -6.15%.
Next, `COc1ccc(CCNC(=O)CSc2nnc3ccc(-c4ccncc4)nn23)cc1`: -2.23%; `Cc1nnc(SCC(=O)N/N=C/c2cn(-c3ccccc3)nc2-c2ccc(F)cc2)n1-c1ccccc1`: -0.75%.
For the compound `OC(COc1cccc(OCC(O)CN2CCCC2)c1)CN1CCCC1` (stereo unspecified), the inhibition was -2.43%.
For `CCN(CCn1cccn1)Cc1cn[nH]c1-c1ccc(OC)cc1F`, the inhibition was 2.85%.
For the compound `CCn1c(=O)cc(OCC(=O)NCCCN2CCN(c3cccc(Cl)c3)CC2)c2ccccc21`, the inhibition is 23.9%.
`COc1cc(C(=O)N[C@@H](C)C(=O)NCc2ccco2)cc(OC)c1OC`: the inhibition was -6.03%.
With `CCCn1c(C(O)c2cc(OC)ccc2OC)nc2ccccc21` (stereo unspecified), the inhibition is 19%.
As to `CCOc1ccc(N(CC(=O)NCCc2ccc(OC)cc2)S(C)(=O)=O)cc1`, the inhibition was -6.74%.
Next, `C/C(N)=C(/C#N)C(=O)COC(=O)CNS(=O)(=O)c1ccc(C)cc1`: -2.53%.
Next, `Cc1cc(C)cc(NC(=S)NCCCN2CCOCC2)c1`: 11.8%; `CCCCOc1ccc(-c2nnc(-c3ccco3)o2)cc1`: -7.38%.
`CCC(c1nnnn1C1CCCC1)N1CCN(C(=O)c2ccco2)CC1` (stereo unspecified): the inhibition is -6.05%.
For `S=C(NCc1ccc(Cl)cc1)NC1CCCCC1`, the inhibition was 57.3% (active).
As to `O=C(NCc1ccncc1)C(=O)NCc1ccco1`, the inhibition was -7.02%.
Consider `CC(=O)n1c(C=Nc2ccccc2)c(O)c2ccccc21`, for which the inhibition is 4.07%.
